Each structure is given as a SMILES string. Entries with a potency or affinity are not part of this list. Results filed as inconclusive are left out. Activity calls are given as the source filed them. The rule behind the calls is not given here.

This assay can be described thus: THP-1 cell cytotoxicity, cytotoxicity control, set 6 (AID 602433). The note with it: THP-1 cell viability, cytotoxicity CC50; series mostly up to 100 µM.
Turning to `COC(=O)C(Cc1ccccc1)NC(=O)CSc1nc2ccccc2c(=O)[nH]1` (stereo not drawn), the call was inactive.
For `O=C(c1ccc(CNc2c(N3CCCC3)c(=O)c2=O)cc1)N1CCN(c2ccccc2)CC1` the value was “inactive”.
On to `O=C(NCc1ccc(C(=O)N2CCN(c3ccccc3)CC2)cc1)NC1CCCCC1`, for which the outcome was inactive.
Regarding `CC(C)CCNC(=O)CSc1nc2c(c(=O)[nH]1)CCCCC2`, the molecule was called inactive.
In the case of `O=C(CSc1nc2c(c(=O)[nH]1)CCCC2)NC1CCCCC1` it was “inactive”; in that of `O=C(c1ccc(CNc2c(N3CCOCC3)c(=O)c2=O)cc1)N1CCN(c2ccccc2)CC1`, “inactive”.
Consider `O=C(c1ccc(CNc2c(N3CCCC3)c(=O)c2=O)cc1)N1CCC(c2ccccc2)CC1`, for which the result was inactive.
`O=C(CSc1nc2c(c(=O)[nH]1)CCC2)NC1CCCCC1`: the outcome was inactive.

The record behind these values is PubChem BioAssay AID602433 (Southern Research Specialized Biocontainment Screening …, 2012).
